The structures appear in SMILES notation. Several values for one entry are separate records, joined by “and”; a condition that tells them apart may be missing. Identical values can stand only once. Records with an inconclusive call do not appear. Some structures have more than one record in an assay (separate samples or runs), and their calls can disagree. Activity calls are given as the source filed them. Unless noted, calls come from the whole dose curve; as a rule, active = well fitted curve in either direction with a large enough effect (not every such curve was filed as active); inconclusive = small, poorly fitted or top-dose-only effect, or another doubt; inactive = flat fitted curve, though single readings scatter.

The values below come from PubChem BioAssay (NCATS).

A short description of assay [1]: AP1 Signaling Pathway (AID 357). Note: % is set by controls: 0 for no effect and ±100 for the full control effect. Particulars: ME-180 AP-1-bla reporter, EGF-induced, beta-lactamase ratio, 5 h. In outline: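 Cells are seeded overnight, exposed to compound titrations and an EC50 level of EGF for 5 hours at 37 °C, then loaded with CCF4 dye for 2.5 hours. Beta-lactamase activity under the AP-1 element is read as a blue/green ratio.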
The nature of assay [2]: NFAT Signaling Pathway (AID 444).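 Note: carbachol stimulus at about its EC50 of 1 µM final; % is set by controls: 0 for no effect and ±100 for the full control effect.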 Particulars: Jurkat NFAT-bla M1, carbachol, beta-lactamase ratio, 5 h. In outline: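 Jurkat cells carrying an NFAT-driven β-lactamase reporter and co-transfected muscarinic M1 receptor were treated with compound plus carbachol (1 uM final, an EC50 level) for 5 h at 37 °C. CCF4 loading followed for 1 h at RT; 460/530 nm ratio gave %activity.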

Assay [3] is described as follows: Stat Signaling Pathway (AID 446).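 Note: ME-180 cervical cancer cells given 40 pM IL-6 alongside compound; SIE-controlled beta-lactamase reporter measured as 460/530 nm FRET emission ratio; % is set by controls: 0 for no effect and ±100 for the full control effect.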 Conditions: ME-180 (cervical carcinoma) SIE beta-lactamase reporter, IL-6 stimulated, 5 h. An outline of the steps:
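Normalization used AC90 stimulation (300 pM IL-6) and AC90 inhibition (125 nM pan-JAK inhibitor at 40 pM IL-6). The underlying signal is SIE-driven beta-lactamase in ME-180 cells after 5 h IL-6 exposure with compound.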

Assay [4] concerns the target Glucocorticoid receptor (Homo sapiens) (UniProt P04150). As to the kind of experiment: GR-GFP Redistribution (AID 450;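 active = compounds whose dose series gives a full or clear partial fitted curve of increased nuclear translocation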; note: potency is the fitted concentration of half-maximal effect). Particulars: U2OS GR-GFP nuclear translocation, laser cytometry, 2 h.
The target is the same in assay [5]. Nature of the assay: GR-EFC Redistribution (AID 451; calls by dose curve; note: potency is the fitted concentration of half-maximal effect). Particulars: CHO-K1 GR-EFC translocation, beta-gal luminescence, 2 h. In outline: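 CHO-K1 cells stably expressing nuclear-localized β-gal enzyme acceptor and GR fused C-terminally to the enzyme donor fragment; ligand-driven nuclear translocation restores β-gal by complementation. Compounds titrated up to 46 uM final, 2 h at 37 °C; luminescence read.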

Assay [6] has as its target Mitogen-activated protein kinase 10 (Mus musculus) (UniProt Q61831). Nature of the assay: JNK3 AlphaScreen Assay (AID 530).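 Note: kinase came from lysate of stimulated human HepG2 cells.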 Note: potency is the fitted concentration of half-maximal effect. In outline:
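Phosphorylation of biotinylated GST-cJun(1-79) at Ser73 is measured by AlphaScreen proximity luminescence. Enzyme is JNK3 in HepG2 lysates activated with interleukin-1beta and tumor necrosis factor alpha; ATP is 10 uM final.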

In assay [7] the target is 3',5'-cyclic-AMP phosphodiesterase 4B (Homo sapiens) (UniProt Q07343). As to the kind of experiment: qHTS Assay for Inhibitors of PDE-IV (AID 607; active = well fitted activation curve with a large enough effect in the main read-out, with a control signal flat, not every such curve was filed as active; note: % of control where 0% means no effect). An outline of the steps:
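HEK293 ACTOne cells with CNG channel (1000/well), endogenous PDE4; membrane potential dye, compounds up to 22.9 uM final. Fluorescence Ex 535/Em 590; RO 20-1724 (100 uM final) as reference.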
For orientation: Quantitative high-throughput screening tests each substance at several concentrations.

Assay [8] in a line: qHTS Assay for Lipid Storage Modulators (AID 1519; calls by dose curve). Particulars: Drosophila S3 cells, BODIPY lipid droplet/cell ratio, laser cytometry, cells loaded with oleic acid; for activity change, negative = inhibition: at 25.7 µM (top of the series). In outline:
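Cells seeded at 5,000 per well were treated with compounds over a concentration series and loaded with oleic acid (400 uM, as added). Lipid droplet fluorescence (488 nm excitation, 500-530 nm channel) was read by laser-scanning cytometry and normalized to 20 uM Triacsin C.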

For assay [9], the target named is Ubiquitin carboxyl-terminal hydrolase 1 (Homo sapiens) (UniProt O94782). As to the kind of experiment: Inhibitors of USP1/UAF1: Pilot qHTS (AID 504865; active = well fitted curve in the direction sought with a large enough effect; an effect the other way counts as inactive or inconclusive;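 note: rhodamine fluorescence freed from ubiquitin-rhodamine substrate followed over time; top concentration of the series differs between compounds; % is set by controls: 0 for no effect and ±100 for the full control effect; nearly all actives have a fitted effect of over 35% in size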). An outline of the steps: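 USP1/UAF1 complex at 1 nM preincubated 15 min at room temperature with compound, then Ub-Rho substrate added at 150 nM final. Fluorescence (480/540 nm) read kinetically in 50 mM HEPES pH 7.8, 0.5 mM EDTA, 1 mM TCEP, 0.1 mg/ml BSA, 0.01% Tween-20.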
Ubiquitin carboxyl-terminal hydrolase 1 (Homo sapiens), sequence (O94782 whole entry, looked up): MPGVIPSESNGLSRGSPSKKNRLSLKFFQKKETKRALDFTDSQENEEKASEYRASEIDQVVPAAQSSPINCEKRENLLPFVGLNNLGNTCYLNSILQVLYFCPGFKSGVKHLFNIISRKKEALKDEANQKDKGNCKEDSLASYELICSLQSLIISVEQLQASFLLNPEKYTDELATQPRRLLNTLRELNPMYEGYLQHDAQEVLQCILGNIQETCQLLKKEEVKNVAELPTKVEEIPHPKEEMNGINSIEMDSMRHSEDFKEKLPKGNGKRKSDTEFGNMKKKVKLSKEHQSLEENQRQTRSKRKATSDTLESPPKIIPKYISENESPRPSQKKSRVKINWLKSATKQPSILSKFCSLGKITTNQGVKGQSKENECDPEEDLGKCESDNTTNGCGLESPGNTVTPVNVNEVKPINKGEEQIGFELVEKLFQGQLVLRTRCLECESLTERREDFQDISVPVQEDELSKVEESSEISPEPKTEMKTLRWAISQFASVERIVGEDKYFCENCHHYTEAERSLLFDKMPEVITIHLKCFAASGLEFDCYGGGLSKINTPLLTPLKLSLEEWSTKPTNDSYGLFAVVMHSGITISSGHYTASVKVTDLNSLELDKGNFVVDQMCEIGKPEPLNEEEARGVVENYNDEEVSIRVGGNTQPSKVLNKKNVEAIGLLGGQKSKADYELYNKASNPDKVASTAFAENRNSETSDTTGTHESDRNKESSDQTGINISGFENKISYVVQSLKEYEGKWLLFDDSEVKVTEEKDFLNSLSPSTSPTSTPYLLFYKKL

For assay [10], the target named is Cytochrome P450 1A2 (Homo sapiens) (UniProt P05177). As to the kind of experiment: p450-cyp1a2 (AID 410; calls by dose curve;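 note: -100% = full effect of reference inhibitor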). An outline of the steps: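 O-Demethylation of luciferin 6' methyl ether by human CYP1A2 is monitored as luciferase luminescence. Substrate sits at Km (100uM); enzyme is 20nM. Values are scaled to 57 uM furafylline as maximal inhibition.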
Cytochrome P450 1A2 (Homo sapiens), sequence (P05177 whole entry, looked up): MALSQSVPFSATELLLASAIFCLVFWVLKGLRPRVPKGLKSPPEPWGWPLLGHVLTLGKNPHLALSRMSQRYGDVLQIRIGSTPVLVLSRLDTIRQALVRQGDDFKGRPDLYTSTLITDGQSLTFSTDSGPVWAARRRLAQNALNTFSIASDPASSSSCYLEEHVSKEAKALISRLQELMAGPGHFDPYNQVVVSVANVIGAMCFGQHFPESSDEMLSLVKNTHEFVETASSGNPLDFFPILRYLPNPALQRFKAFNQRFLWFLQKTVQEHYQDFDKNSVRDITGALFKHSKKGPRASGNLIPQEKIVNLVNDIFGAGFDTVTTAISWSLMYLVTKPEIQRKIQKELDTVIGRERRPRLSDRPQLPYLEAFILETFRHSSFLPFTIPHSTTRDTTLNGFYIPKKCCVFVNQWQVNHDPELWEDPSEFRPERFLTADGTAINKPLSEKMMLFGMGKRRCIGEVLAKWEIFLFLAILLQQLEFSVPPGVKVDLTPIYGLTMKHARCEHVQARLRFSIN
Assay [11] deals with ATP-dependent 6-phosphofructokinase (Trypanosoma brucei brucei) (UniProt O15648). Nature of the assay: qHTS Assay to Find Inhibitors of T. brucei phosphofructokinase: hit validation (AID 492961; active = well fitted curve in the direction sought with a large enough effect; an effect the other way counts as inactive or inconclusive;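 note: luminescence reports ADP formed as PFK phosphorylates fructose-6-phosphate with ATP; % is set by controls: 0 for no effect and ±100 for the full control effect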). In outline: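 Percent activity derived from corrected luminescence, normalized between 0x and 1x enzyme controls, then fitted to concentration-response curves. Conditions: 1.25 nM PFK, 0.1 mM ATP, 0.5 mM F6P, 45 min RT.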
ATP-dependent 6-phosphofructokinase (Trypanosoma brucei brucei), sequence (O15648 whole entry, looked up): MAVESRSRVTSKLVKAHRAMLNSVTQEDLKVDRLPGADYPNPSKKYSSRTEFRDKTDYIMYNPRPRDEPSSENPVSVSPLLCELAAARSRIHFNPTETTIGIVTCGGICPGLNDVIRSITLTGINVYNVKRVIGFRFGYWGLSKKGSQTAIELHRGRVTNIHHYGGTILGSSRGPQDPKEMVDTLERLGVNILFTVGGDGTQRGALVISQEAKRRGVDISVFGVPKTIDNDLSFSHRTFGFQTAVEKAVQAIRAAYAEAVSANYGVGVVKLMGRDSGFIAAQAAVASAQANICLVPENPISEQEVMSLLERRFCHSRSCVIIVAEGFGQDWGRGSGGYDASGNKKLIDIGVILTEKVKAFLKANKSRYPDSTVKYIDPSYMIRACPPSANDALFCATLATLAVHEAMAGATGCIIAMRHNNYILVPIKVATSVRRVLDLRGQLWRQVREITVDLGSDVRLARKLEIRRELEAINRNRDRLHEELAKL

The target of assay [12] is Luciferin 4-monooxygenase (Photinus pyralis) (UniProt P08659). Nature of the assay: Biochemical firefly luciferase enzyme assay for NPC (AID 624030; active = well fitted curve in the direction sought with a large enough effect; an effect the other way counts as inactive or inconclusive;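 note: purified P. pyralis luciferase at 10 nM with luciferin and ATP substrate; 0% = DMSO and -100% = full luciferase inhibition by PTC124 control; nearly all actives have a fitted effect of over 70% in size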). An outline of the steps: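 Counter-screen for direct inhibition of the luciferase enzyme by approved-drug library compounds, run at 10 nM enzyme in 50 mM Tris acetate (final). Luminescence was read within 5 min of enzyme-buffer addition and normalized to PTC124 versus DMSO (0%).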
Luciferin 4-monooxygenase (Photinus pyralis), sequence (P08659 whole entry, looked up): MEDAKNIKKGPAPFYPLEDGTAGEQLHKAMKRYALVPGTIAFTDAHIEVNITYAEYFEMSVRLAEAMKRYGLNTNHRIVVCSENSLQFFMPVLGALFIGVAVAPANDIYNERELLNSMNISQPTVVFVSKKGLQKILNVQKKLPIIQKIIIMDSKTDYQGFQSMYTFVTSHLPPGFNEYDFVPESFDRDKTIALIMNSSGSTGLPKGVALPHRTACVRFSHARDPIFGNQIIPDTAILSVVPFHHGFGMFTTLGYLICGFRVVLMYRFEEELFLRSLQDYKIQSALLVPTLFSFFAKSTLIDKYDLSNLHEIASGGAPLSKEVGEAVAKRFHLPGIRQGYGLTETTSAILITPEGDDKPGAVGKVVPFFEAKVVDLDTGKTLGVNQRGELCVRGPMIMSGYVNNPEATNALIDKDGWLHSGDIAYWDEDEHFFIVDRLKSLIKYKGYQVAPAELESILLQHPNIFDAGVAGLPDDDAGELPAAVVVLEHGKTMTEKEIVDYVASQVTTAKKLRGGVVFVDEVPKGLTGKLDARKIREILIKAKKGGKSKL

The nature of assay [13]: qHTS profiling for inhibitors of Plasmodium falciparum proliferation (AID 504749; active = well fitted curve in the direction sought with a large enough effect; an effect the other way counts as inactive or inconclusive;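 note: 0% = DMSO vehicle and full inhibition = artemisinin control; nearly all actives have a fitted effect of over 60% in size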). Conditions: P. falciparum in erythrocytes, SYBR Green DNA, 72 h, at 12.8 µM (top of the series). An outline of the steps: (§1)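 Quantitative HTS: compounds pinned into medium, infected erythrocytes added (0.3% parasitemia, 2.5% hematocrit), 72 h culture at 37 C under 5% CO2. Saponin/Triton lysis with SYBR Green I, overnight RT, then fluorescence read.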

Assay [14] concerns AS120. The description is as above. Particulars: P. falciparum in erythrocytes, SYBR Green DNA, 72 h; series mostly up to 28.7 µM. An outline of the steps: as §1
Assay [15] relates to CP201. The assay is described as above. Conditions: P. falciparum in erythrocytes, SYBR Green DNA, 72 h; series mostly up to 12.8 µM. An outline of the steps:
as §1

The test system of assay [16] is CP238. Described as above. Conditions: P. falciparum in erythrocytes, SYBR Green DNA, 72 h; series mostly up to 12.8 µM. An outline of the steps:
as §1

Assay [17] deals with CP262. Described as above. Conditions: P. falciparum in erythrocytes, SYBR Green DNA, 72 h; series mostly up to 12.8 µM. An outline of the steps:
as §1

Assay [18] deals with CP265. The assay is described as above. Conditions: P. falciparum in erythrocytes, SYBR Green DNA, 72 h; series mostly up to 12.8 µM. An outline of the steps: as §1
Assay [19] relates to FAB9. Described as above. Particulars: P. falciparum in erythrocytes, SYBR Green DNA, 72 h; series mostly up to 12.8 µM. In outline:
as §1

Assay [20] has as its system JCK. Described as above. Conditions: P. falciparum in erythrocytes, SYBR Green DNA, 72 h; series mostly up to 12.8 µM. An outline of the steps:
as §1

The mark [21] stands for this setting: measured here: cell count channel max response.
The mark [22] stands for this setting: measured here: lipid channel max response.
Setting [23] is: at 7.69 µM (top of the series) unless noted.

Glucocorticoid receptor (Homo sapiens), sequence (P04150 whole entry, looked up, the tested form may be a part): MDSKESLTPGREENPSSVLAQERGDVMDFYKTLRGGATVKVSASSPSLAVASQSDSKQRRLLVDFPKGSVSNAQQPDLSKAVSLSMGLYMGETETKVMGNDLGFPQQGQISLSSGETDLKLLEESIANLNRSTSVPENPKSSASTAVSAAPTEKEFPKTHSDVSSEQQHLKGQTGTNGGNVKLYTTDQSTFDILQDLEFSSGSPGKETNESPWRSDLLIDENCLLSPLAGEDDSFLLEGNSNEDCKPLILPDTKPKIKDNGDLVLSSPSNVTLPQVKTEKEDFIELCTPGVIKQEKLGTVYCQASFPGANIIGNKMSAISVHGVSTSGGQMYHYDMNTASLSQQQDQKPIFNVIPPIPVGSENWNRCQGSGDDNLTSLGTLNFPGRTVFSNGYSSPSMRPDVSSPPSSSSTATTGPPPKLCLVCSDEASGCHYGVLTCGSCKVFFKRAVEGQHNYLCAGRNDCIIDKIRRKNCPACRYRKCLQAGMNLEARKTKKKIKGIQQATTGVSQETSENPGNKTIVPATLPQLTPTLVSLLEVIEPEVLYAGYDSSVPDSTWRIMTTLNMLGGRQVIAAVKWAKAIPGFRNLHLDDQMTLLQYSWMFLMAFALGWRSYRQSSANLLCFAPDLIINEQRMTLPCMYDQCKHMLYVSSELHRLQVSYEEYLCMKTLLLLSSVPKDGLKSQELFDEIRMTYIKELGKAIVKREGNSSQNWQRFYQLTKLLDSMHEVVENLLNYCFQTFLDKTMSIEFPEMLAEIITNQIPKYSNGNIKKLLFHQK
3',5'-cyclic-AMP phosphodiesterase 4B (Homo sapiens), sequence (Q07343 whole entry, looked up): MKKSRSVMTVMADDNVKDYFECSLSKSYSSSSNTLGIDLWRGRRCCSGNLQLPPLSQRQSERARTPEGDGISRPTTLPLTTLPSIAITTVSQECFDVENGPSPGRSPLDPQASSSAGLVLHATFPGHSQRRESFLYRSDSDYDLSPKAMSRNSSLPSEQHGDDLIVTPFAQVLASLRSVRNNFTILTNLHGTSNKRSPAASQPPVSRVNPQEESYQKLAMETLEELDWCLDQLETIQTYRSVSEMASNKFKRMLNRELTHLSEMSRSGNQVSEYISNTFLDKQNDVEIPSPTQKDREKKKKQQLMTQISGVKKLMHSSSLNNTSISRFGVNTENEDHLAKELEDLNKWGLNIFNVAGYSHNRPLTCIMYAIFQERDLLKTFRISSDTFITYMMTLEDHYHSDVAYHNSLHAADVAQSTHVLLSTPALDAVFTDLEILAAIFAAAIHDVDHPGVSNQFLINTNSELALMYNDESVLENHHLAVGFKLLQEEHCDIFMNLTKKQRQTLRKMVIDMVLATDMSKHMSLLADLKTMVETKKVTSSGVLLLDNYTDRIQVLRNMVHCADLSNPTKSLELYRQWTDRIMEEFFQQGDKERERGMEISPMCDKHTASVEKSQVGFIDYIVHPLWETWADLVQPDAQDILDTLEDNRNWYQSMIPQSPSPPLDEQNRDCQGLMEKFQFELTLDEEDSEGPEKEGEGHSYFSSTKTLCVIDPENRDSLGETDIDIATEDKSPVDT

Take `CN1CCc2cccc3c2[C@@H]1Cc1ccc(O)c(O)c1-3`: the activity change, negative = inhibition is -20.2% (inactive) in [1] (at 17.2 µM (top of the series)); -26.6% (inactive) in assay [1] (at 38 µM (top of the series)); -6.25% (inactive) in assay [2] (at 17.2 µM (top of the series)); -15.4% (inactive) in assay [2] (at 38 µM (top of the series)); 2.32% (inactive) in assay [8]. The activity, negative = inhibition in assay [3] (at 17.2 µM (top of the series)) was 1.07% (inactive); in assay [3] (at 38 µM (top of the series)), -10.2% (inactive). Further, the Potency is > 46 µM (inactive) and > 20.6 µM (inactive) in [4]; > 46 µM (inactive) and > 20.6 µM (inactive) in assay [5]; “inactive and 15.8 µM (active)” in assay [6]. Moreover, the Potency entry in [7] and in assay [9] was “inactive” throughout. The results for the max response in [8] (setting [21]) and in [8] (setting [22]) were 2.96% and 6.43%, respectively.

Turning to `NS(=O)(=O)c1cc([C@@]2(O)NC(=O)c3ccccc32)ccc1Cl`, the activity change, negative = inhibition in assay [1] (setting [23]) is -7.43% [at 17.2 µM] (inactive); in assay [2] (setting [23]), -15.2% [at 17.2 µM] (inactive); in assay [8], -1.2% (inactive). Further, the Potency entry in assay [10], in [6], in assay [7], in assay [9], in assay [14] and in [15] was “inactive” throughout. The Potency entry in assay [16], in [17], in assay [18], in assay [19] and in assay [20] was “inactive” each time. In addition, the activity, negative = inhibition was 1.16% [at 17.2 µM] (inactive) in [3] (setting [23]), -2.59% (inactive) in assay [13] (parasite line A) and 2.66% (inactive) in [13] (parasite line B). The Potency in assay [4] and in [5] was > 20.6 µM (inactive) each time. Also, the max response was -12.6% in assay [8] (setting [21]) and -14.5% in assay [8] (setting [22]). Moreover, the result in assay [11] and in assay [12] was inactive.

Regarding `CN(C)CCO[C@](C)(c1ccccc1)c1ccccn1`, the activity change, negative = inhibition was 4.7% (inactive) in assay [1] (at 17.2 µM (top of the series)), 3.93% (inactive) in [1] (at 38 µM (top of the series)) and 0.849% (inactive) in assay [8]. In addition, the Potency result in [10], in assay [6], in [7] and in [9] was “inactive” in each case. Further, the activity, negative = inhibition was -3.9% (inactive) in assay [3] (at 17.2 µM (top of the series)) and 8.94% (inactive) in assay [3] (at 38 µM (top of the series)). The max response came to 16.6% in [8] (setting [21]) and 17.9% in assay [8] (setting [22]). The compound was called inactive in [12].

On to `C[C@]12CCC3c4ccc(O)cc4CCC3[C@@H]1CCC2=O` (some centres undefined), for which the activity change, negative = inhibition in assay [1] (at 17.2 µM (top of the series)) is 0.112% (inactive); in assay [1] (at 38 µM (top of the series)) it was -3.57% (inactive); in assay [2] (at 17.2 µM (top of the series)), -16.8% (inactive); in [2] (at 38 µM (top of the series)), -2.29% (inactive); in assay [8], -0.972% (inactive). The activity, negative = inhibition was -9.06% (inactive) in assay [3] (at 17.2 µM (top of the series)) and -20.6% (inactive) in assay [3] (at 38 µM (top of the series)). The Potency result in [6], in [7] and in [9] was “inactive” throughout. Besides, the max response in assay [8] (setting [21]) was -7.49%; in assay [8] (setting [22]), -8.59%.

Turning to `CN[C@@H]1[C@H](O[C@@H]2O[C@H](CO)[C@@H](N)[C@H](O)[C@@H]2O)O[C@H]2C[C@@H](N)[C@@H](O[C@H]3[C@@H](O)[C@H](O)[C@H](N)C[C@@H]3N)O[C@H]2[C@H]1O`, the activity change, negative = inhibition in assay [1] (setting [23]) was 3.97% [at 17.2 µM] (inactive); in assay [2] (setting [23]), -18% [at 17.2 µM] (inactive); in [8], -1.23% (inactive). Further, the Potency entry in [10], in assay [6], in [7], in assay [9], in assay [14] and in assay [15] was “inactive” throughout. In addition, the Potency result in assay [16], in assay [17], in assay [18], in assay [19] and in assay [20] was “inactive” each time. The activity, negative = inhibition is -2.35% [at 17.2 µM] (inactive) in assay [3] (setting [23]), -1.02% (inactive) in assay [13] (parasite line A) and -5.91% (inactive) in assay [13] (parasite line B). Further, the Potency in assay [4] and in [5] was > 20.6 µM (inactive) throughout. In addition, the max response in assay [8] (setting [21]) was -10.4%; in assay [8] (setting [22]), -11.9%. For the same compound, the compound was classed as inactive in [11] and in [12].
